From PubChem
Only some compounds are listed: those with a hit (about 2% of all), similar ones and a draw of the others.
CF NFkB inh: inhibitors of PAF-induced NF-kB signaling, primary screen, cell-based, GFP fluorescence, uHTS; hit rate 0.86% among 360,000; KKLEB NF-kB-GFP reporter, GFP fluorescence overnight; AID 588850, 2011; inhibition, % at 5 µM;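 active = at least 50% inhibition at 5 µM, scaled per plate between neutral and stimulator controls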;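 also: PAF is a Pseudomonas aeruginosa culture filtrate used as stimulus; plate controls were PAF-stimulated DMSO wells for no effect and unstimulated DMSO wells for full effect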
EWS-Fli block: EWS/Fli-driven NR0B1 reporter inhibitors, primary screen, A673 cells, NR0B1 luciferase, luminescence, MLPCN library; viability-normalised; inhibition, % at 12.6 µM; hit rate 0.67% among 350,000; AID 651661, 2012;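 active = mean inhibition of at least 50% after viability correction, with every replicate also passing that limit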;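 also: firefly luciferase signal divided by Alamar Blue viability fluorescence both relative to DMSO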
Shn3 inh set2: reduction of Shn3 3'UTR firefly luciferase signal, primary screen, Schnurri-3 inhibitor project, cell-based, Clone20 osteoblasts, set 2 | Clone20 osteoblast Shn3 3'UTR firefly luciferase, 24 h | inhibition, % at 12.5 µM | hit rate 0.52% among 360,000;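 active = mean inhibition of at least 75% with every replicate also reaching 75%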;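 also: 0% = median of neutral control wells and 100% = pilot-screen positive control compound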
PAX8 inh HTS: inhibitors of PAX8-driven TPO luciferase reporter, primary screen, RMG-I cells, single concentration; SteadyGlo, 24 h; inhibition, % at 12.6 µM; hit rate 1.2% among 360,000; AID 652154, 2013;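 active = mean replicate inhibition at least 60% with every replicate also reaching 60%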;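 also: luciferase light reporting Pax8 driven TPO promoter activity; plate controls were median of neutral control wells for no effect and mitoxantrone controls for full effect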
KKLEB tox: cytotoxicity in KKLEB CF airway cells, primary screen, cytotoxicity control for CF NF-kB inhibitor project, cell-based, uHTS, fluorescence assay plates; KKLEB CF airway cells viability, ATPlite luminescence, overnight; stronger effect = lower value; cells stimulated with P. aeruginosa culture filtrate; activity change (cytotoxicity), % at 5 µM; hit rate 0.36% among 360,000;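 active = corrected activity change at or below -50% at 5 µM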
LGR2 inh: inhibitors of bursicon-induced LGR2 CRE-luciferase signal, primary screen, cell-based, HEK293, CRE-luciferase reporter, bursicon stimulation. Drosophila bursicon receptor LGR2 (rickets). bursicon-stimulated, 4 h. inhibition, % at 9.99 µM. hit rate 0.35% among 380,000. AID 720647, 2013;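 active = drop in luminescence signal, shown as inhibition above about 50% in the replicate tests, limit read from the data, passing the limit was not always enough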;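 also: agonist challenge used bursicon conditioned medium at about half maximal strength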
Numbers without * were called inactive; / = no result given; ! = not confirmed by another sample.

SMILES | CF NFkB inh | EWS-Fli block | Shn3 inh set2 | PAX8 inh HTS | KKLEB tox | LGR2 inh
COc1ccc(S(=O)(=O)N[C@H]2C=C[C@H](CC(=O)NCCc3ccccc3)O[C@H]2CO)cc1 | / | -5 | / | -7 | / | -9
O=c1[nH]c(CSc2ccccn2)nc2c1cnn2-c1ccccc1 | 1 | / | -18 | -7 | -2 | -10
CCOc1ccc(C(=O)Nc2cccc(C(=O)O)c2)cc1Cl | -1 | 40 | -13 | 51 | 9 | 76*
Cc1ccc(S(=O)(=O)N(C)C)cc1NC(=O)COc1ccccc1C(=O)Nc1ccccc1 | 15 | 11 | 49 | 13 | -17 | -9
O=C(C[C@@H]1C[C@@H]2c3cc(NC(=O)NC4CCCC4)ccc3O[C@@H]2[C@@H](CO)O1)NCc1ccc(Oc2ccccc2)cc1 | / | 8 | / | 8 | / | -3
C[C@H]1CN([C@@H](C)CO)C(=O)c2cc(NC(=O)Nc3cccc4ccccc34)ccc2O[C@H]1CN(C)Cc1ccncc1 | / | / | / | 6 | / | -17
COc1ccccc1CNc1nc(NCc2ccccc2OC)c2sccc2n1 | 7 | 3 | 87* | 3 | -11 | 31
CC(=O)Nc1cccc(NC(=O)/C=C/c2ccc(S(=O)(=O)N3CCOCC3)cc2)c1 | -23 | 0 | 18 | 18 | -2 | 3
CC12CCC(=O)C=C1C(F)CC1C2C(O)CC2(C)C1CCC2(O)C(=O)CO (stereo unspecified) | 76* | 2 | 8 | 9 | 33 | 12
COc1ccc(N2CCN(C(=O)c3ccccc3)CC2)c([N+](=O)[O-])c1 | 0 | 0 | -5 | 14 | -2 | 8
C[C@H](CO)N1C[C@H](C)[C@@H](CN(C)C(=O)Nc2cccc3ccccc23)Oc2ccc(NC(=O)Nc3ccc(C(F)(F)F)cc3)cc2CC1=O | / | 16 | / | 47 | / | 15
C[C@H](CO)N1C[C@H](C)[C@H](CN(C)S(=O)(=O)c2cccs2)Oc2c(NC(=O)CCCCCC(=O)Nc3ccccc3N)cccc2C1=O | / | 35 | / | / | / | -20
CCCC(=O)Nc1ccc2c(c1)C(=O)N(C)C[C@@H](OC)[C@@H](C)CN(C(=O)c1cccnc1)[C@H](C)CO2 | / | 0 | / | -2 | / | -2
C=CCn1c(C)cc(C(=O)Cn2ncc(Cl)c(Cl)c2=O)c1C | 88* | 55* | 64 | 30 | -54* | /
C=CC[C@@H](CC(=O)N(CCO)Cc1ccccc1)C(=O)N[C@@H](COC(=O)[C@@H](CC=C)Cc1ccc(F)cc1)Cc1c[nH]c2ccccc12 | 30 | -6 | 30 | 50 | -6 | 38
C[C@H]1CN([C@@H](C)CO)C(=O)Cc2cc(NC(=O)Cc3cn(C)c4ccccc34)ccc2O[C@H]1CN(C)Cc1ccc(Oc2ccccc2)cc1 | / | 8 | / | 22 | / | 33
Cc1ccc(NC(=O)COc2ccccc2[N+](=O)[O-])nc1 | 0 | -117 | -18 | -28 | 7 | 54*
CCCC(=O)NC(NC(=S)Nc1ccc(N=Nc2ccccc2)cc1)C(Cl)(Cl)Cl (stereo unspecified) | 14 | 15 | 57 | 64* | 10 | /
COc1ccccc1N1CCN(c2ccnc3cc(Cl)ccc23)CC1 | 18 | 54* | 20 | 19 | -9 | 10
CCCCOCCCNc1ncnc2c1[nH]c1ccccc12 | -2 | / | 83* | / | -3 | /
CO[C@H](CN(C)Cc1ccc2c(c1)OCO2)[C@@H](C)CN(C(=O)c1ccccc1)[C@@H](C)CO | / | 3 | / | / | / | -6
CCCN1C(=O)S/C(=C\c2ccc(N3CCOCC3)o2)C1=O | -7 | 15 | 89* | 6 | 12 | -38
CC(=O)Nc1cccc(-c2ccnc3c2CC(C)(C(=O)Nc2ccc(Cl)cc2)O3)c1 (stereo unspecified) | -2 | 62* | 32 | 56 | -22 | -19
COc1ccc(-c2cc(=O)oc3c(C)c(O)c(CN(C)C)cc23)cc1 | 55* | / | 5 | -12 | -5 | /
CC1=C(CO)C(=O)OC([C@@H](C)C2CC[C@H]3C4C[C@H]5O[C@]56[C@@H](O)C=CC(=O)[C@]6(C)C4CC[C@]23C)C1 (stereo partly specified) | 85* | 64* | 98* | / | -3 | /
SMILES | CF NFkB inh | EWS-Fli block | Shn3 inh set2 | PAX8 inh HTS | KKLEB tox | LGR2 inh
CCc1cc2c(nc1CC)CCCN2S(=O)(=O)c1ccc(OC)cc1 | / | 72* | / | 21 | / | -9
CCN(CC)CCOC(=O)C(c1ccccc1)c1ccccc1 | 0 | -11 | -18 | 8 | -91* | -5
O=C1C=C(N2CCCCC2)c2ccccc2C1=O | 100* | -2 | 46 | 87* | -77* | 20
O=C(Nc1ccc(F)cc1)N1C[C@@H]2N[C@H](C1)C2c1ccc(-c2ccccc2F)cc1 (stereo partly specified) | / | -4 | / | 108*! | / | 8
COCC(=O)N(C)C[C@H]1Oc2ncc(-c3ccc(F)cc3)cc2C(=O)N([C@H](C)CO)C[C@@H]1C | / | -7 | / | / | / | 1
COC(=O)c1cnc(Oc2ccc(NC(=O)NC(=O)c3c(F)cccc3F)cc2)cc1C(F)(F)F | 10 | -2 | -3 | 22 | 2 | -9
CC(C)NC(=O)Nc1ccc2c(c1)C(=O)N([C@@H](C)CO)C[C@@H](C)[C@@H](CN(C)CC1CC1)OCCCC[C@@H](C)O2 | / | 1 | / | -15 | / | -1
N#Cc1c2ccc([N+](=O)[O-])cc2[n+]([O-])n1-c1ccccc1 | -24 | 62* | 31 | 68* | -38 | 12
Cc1ccsc1/C=N\NC(=O)c1n[nH]c2c1CCC2 | 16 | / | -5 | 20 | -15 | 78*
CCCc1cn(CC[C@@H]2CC[C@H](NS(=O)(=O)c3ccc(-c4ccccc4)cc3)[C@H](CO)O2)nn1 | / | -40 | / | 21 | / | -14
COc1ccccc1S(=O)(=O)N(C)C[C@@H]1Oc2cc(C#CCC3CCCC3)ccc2S(=O)(=O)N([C@@H](C)CO)C[C@H]1C | / | -3 | / | 73* | / | 5
COc1cccc(S(=O)(=O)Nc2ccc3c(c2)C(=O)N(C)C[C@@H](OC)[C@@H](C)CN[C@H](C)CO3)c1 | / | 6 | / | / | / | -5
